In the test the target is pT7_6His-AlfaTag-HOXD13 (human, UniProt P35453 263-343). As to the kind of experiment: PADIT-seq. The conditions noted are these: dsDNA, one strand shown.
Sequence of pT7_6His-AlfaTag-HOXD13 (P35453 263-343): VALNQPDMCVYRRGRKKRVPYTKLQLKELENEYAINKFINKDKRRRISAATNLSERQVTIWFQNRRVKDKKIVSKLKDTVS
Consider “CTCGAGGATATCAAGATCTGGCCTCGGCCTGTTAAAAGGAACCTCTAGCTAGCCGACTCACTATAGGGATAATCGCCCTGAGCAAAGACC”, for which the binding signal was 2.25 ± 0.0806 log2FC.

Sequence “CTCGAGGATATCAAGATCTGGCCTCGGCCTTTTAGTCGGAACCTCTAGCTAGCCGACTCACTATAGGGATAATCGCCCTGAGCAAAGACC” registered a binding signal of -0.369 ± 0.0988 log2FC.

In turn, “CTCGAGGATATCAAGATCTGGCCTCGGCGCGCTCGCGGGAACCTCTAGCTAGCCGACTCACTATAGGGATAATCGCCCTGAGCAAAGACC” had a binding signal of -1.06 ± 0.163 log2FC.
